Data reported in ChEMBL document CHEMBL1201862, “PubChem BioAssay data set” (2004).
Screen size: about 350,000 compounds; about 700 (0.2%) were called active. No cut-off for these calls is given here. The sample as a whole holds a higher share of actives than the screen did.

The compounds below were run against RecQ-like DNA helicase BLM (Homo sapiens) (UniProt P54132) (assay: qHTS Assay for Inhibitors of Bloom's syndrome helicase (BLM).).
Format: functional

Chain of RecQ-like DNA helicase BLM (Homo sapiens) (P54132 whole entry): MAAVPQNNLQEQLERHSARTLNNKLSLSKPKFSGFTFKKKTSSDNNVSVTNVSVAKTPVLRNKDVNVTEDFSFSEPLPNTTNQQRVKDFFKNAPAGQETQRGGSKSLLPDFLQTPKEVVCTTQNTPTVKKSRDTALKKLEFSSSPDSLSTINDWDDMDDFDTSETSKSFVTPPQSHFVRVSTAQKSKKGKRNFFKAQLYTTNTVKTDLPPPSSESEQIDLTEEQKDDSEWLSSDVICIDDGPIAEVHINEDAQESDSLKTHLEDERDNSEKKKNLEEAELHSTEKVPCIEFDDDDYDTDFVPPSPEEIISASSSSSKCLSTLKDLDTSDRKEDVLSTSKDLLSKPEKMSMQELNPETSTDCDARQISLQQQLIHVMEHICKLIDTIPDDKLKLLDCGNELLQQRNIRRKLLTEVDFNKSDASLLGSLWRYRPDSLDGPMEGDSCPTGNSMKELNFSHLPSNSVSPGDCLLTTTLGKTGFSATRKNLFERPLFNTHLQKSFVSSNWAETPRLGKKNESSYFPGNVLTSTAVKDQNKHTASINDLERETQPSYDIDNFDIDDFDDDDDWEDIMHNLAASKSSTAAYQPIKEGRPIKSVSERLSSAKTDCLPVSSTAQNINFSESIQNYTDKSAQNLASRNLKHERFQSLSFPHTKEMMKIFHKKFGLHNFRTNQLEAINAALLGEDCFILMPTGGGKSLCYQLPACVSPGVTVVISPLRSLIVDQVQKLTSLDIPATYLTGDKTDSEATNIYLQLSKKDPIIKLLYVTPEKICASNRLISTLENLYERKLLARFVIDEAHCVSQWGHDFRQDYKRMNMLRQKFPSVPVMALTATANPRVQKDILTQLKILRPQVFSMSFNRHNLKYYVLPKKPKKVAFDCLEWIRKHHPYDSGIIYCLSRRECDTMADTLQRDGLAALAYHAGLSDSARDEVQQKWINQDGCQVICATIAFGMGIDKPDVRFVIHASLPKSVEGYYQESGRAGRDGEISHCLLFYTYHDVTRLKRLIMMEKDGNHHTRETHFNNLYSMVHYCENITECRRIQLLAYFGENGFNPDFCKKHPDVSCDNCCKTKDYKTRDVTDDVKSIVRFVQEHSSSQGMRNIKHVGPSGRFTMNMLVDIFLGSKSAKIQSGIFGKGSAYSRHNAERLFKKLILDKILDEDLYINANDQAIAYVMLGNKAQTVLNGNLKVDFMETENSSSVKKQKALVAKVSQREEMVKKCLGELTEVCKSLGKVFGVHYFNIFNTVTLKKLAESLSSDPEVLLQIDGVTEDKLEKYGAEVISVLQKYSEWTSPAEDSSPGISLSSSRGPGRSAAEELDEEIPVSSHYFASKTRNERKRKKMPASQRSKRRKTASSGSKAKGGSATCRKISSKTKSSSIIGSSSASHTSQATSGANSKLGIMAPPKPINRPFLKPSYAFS

SMILES | Potency
N[C@H](Cc1ccc(O)c(O)c1)C(=O)O | 28.2 µM (active)
